Laboratory results taken from PubChem BioAssay AID1159580 (chemical genetic matrix, 2015).
About 2,000 (36%) of roughly 5,500 compounds were called active. About 18% were inconclusive and are not listed. Cut-off read from the data, not from the text of the source: active = normalized growth mostly below about 0.91 (no sharp cut-off); inconclusive = no clear call, values can overlap the other calls; inactive = mostly above about 0.92. The list shows a part of the results.

Assay: chemical genetic growth profiling, strain panel (AID 1159580);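 note: tested at 20 µM; growth read once vehicle control cultures reached saturation at 30 °C; 1 = growth at the plate median or of vehicle wells; lower values mean less growth of the strain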
Conditions: growth OD
[1] = S. cerevisiae deletion strains, locus YAL013W, strain DEP1, hits give low values
[2] = S. cerevisiae deletion strains, locus YDR150W, strain NUM1, hits give low values
[3] = S. cerevisiae deletion strains, locus YGR078C, strain PAC10, hits give low values
[4] = S. cerevisiae deletion strains, locus YJR075W, strain HOC1, hits give low values
[5] = S. cerevisiae deletion strains, locus YMR307W, strain GAS1, hits give low values
[6] = S. cerevisiae deletion strains, locus YNL128W, strain TEP1, hits give low values
[7] = S. cerevisiae deletion strains, locus YNL153C, strain GIM3, hits give low values
[8] = S. cerevisiae deletion strains, locus YNL322C, strain KRE1, hits give low values
[9] = S. cerevisiae deletion strains, locus YPL055C, strain LGE1, hits give low values
[10] = S. cerevisiae deletion strains, locus YPL241C, strain CIN2, hits give low values

Measured: normalized growth

NC(=S)NCCCC(N)C(=O)O (centres undefined)
inactive: [1] 1.01 | S. cerevisiae deletion strains, locus YAL040C, strain CLN3, hits give low values 1 | S. cerevisiae deletion strains, locus YCL061C, strain MRC1 (second series), hits give low values 1.01 | [2] 1.01 | S. cerevisiae deletion strains, locus YDR363W, strain ESC2, hits give low values 1.02 | S. cerevisiae deletion strains, locus YER002W, strain NOP16, hits give low values 1.02 | [3] 1.01 | [4] 1.02 | [5] 1.01 | [6] 1.03 | [7] 1.01 | S. cerevisiae deletion strains, locus YNL175C, strain NOP13, hits give low values 1.03 | S. cerevisiae deletion strains, locus YNL197C, strain WHI3, hits give low values 1.01 | S. cerevisiae deletion strains, locus YNL224C, strain SQS1, hits give low values 1.02 | [8] 1.02 | S. cerevisiae deletion strains, locus YOR083W, strain WHI5 (second series), hits give low values 0.994 | [9] 1.03 | [10] 1.01

CCc1cccc(CC)c1N(COC)C(=O)CCl
inactive: [1] 1 | S. cerevisiae deletion strains, locus YBR021W, strain FUR4, hits give low values 1.01 | S. cerevisiae deletion strains, locus YBR229C, strain ROT2, hits give low values 1.01 | S. cerevisiae deletion strains, locus YCL029C, strain bik1, hits give low values 1.02 | S. cerevisiae deletion strains, locus YDL035C, strain GPR1, hits give low values 1.02 | S. cerevisiae deletion strains, locus YDL074C, strain BRE1, hits give low values 1.03 | S. cerevisiae deletion strains, locus YDL101C, strain DUN1, hits give low values 1.01 | S. cerevisiae deletion strains, locus YDL134C, strain PPH21, hits give low values 1.01 | S. cerevisiae deletion strains, locus YDL185W, strain tfp1, hits give low values 1.02 | S. cerevisiae deletion strains, locus YDL192W, strain arf1, hits give low values 1.03 | S. cerevisiae deletion strains, locus YDR101C, strain arx1, hits give low values 1.02 | [2] 0.995 | S. cerevisiae deletion strains, locus YDR162C, strain NBP2, hits give low values 0.999 | S. cerevisiae deletion strains, locus YDR318W, strain mcm21, hits give low values 1.02 | S. cerevisiae deletion strains, locus YDR388W, hits give low values 1.02 | S. cerevisiae deletion strains, locus YDR502C, strain sam2, hits give low values 1.02 | S. cerevisiae deletion strains, locus YEL061C, strain CIN8, hits give low values 1 | S. cerevisiae deletion strains, locus YER110C, hits give low values 1.01 | S. cerevisiae deletion strains, locus YER155C, strain BEM2, hits give low values 1 | S. cerevisiae deletion strains, locus YER167W, strain BCK2, hits give low values 1 | S. cerevisiae deletion strains, locus YGL078C, strain dbp3, hits give low values 1.02 | S. cerevisiae deletion strains, locus YGL086W, strain mad1, hits give low values 0.999 | S. cerevisiae deletion strains, locus YGL248W, strain PDE1, hits give low values 1.01 | [3] 1.01 | S. cerevisiae deletion strains, locus YGR135W, strain pre9, hits give low values 1.02 | S. cerevisiae deletion strains, locus YGR229C, strain SMI1, hits give low values 1.02 | S. cerevisiae deletion strains, locus YGR252W, strain gcn5, hits give low values 1.05 | S. cerevisiae deletion strains, locus YHR030C, strain SLT2, hits give low values 1 | S. cerevisiae deletion strains, locus YHR079C, strain IRE1 (second series), hits give low values 1.02 | S. cerevisiae deletion strains, locus YHR094C, strain hxt1, hits give low values 1.02 | S. cerevisiae deletion strains, locus YHR129C, strain ARP1, hits give low values 1 | S. cerevisiae deletion strains, locus YHR200W, strain rpn10, hits give low values 1.02 | S. cerevisiae deletion strains, locus YIL066C, strain RNR3, hits give low values 1.01 | S. cerevisiae deletion strains, locus YIL073C, strain SPO22, hits give low values 1.11 | S. cerevisiae deletion strains, locus YIL125W, strain kgd1, hits give low values 1.01 | S. cerevisiae deletion strains, locus YIR030C, strain dcg1, hits give low values 1.03 | S. cerevisiae deletion strains, locus YJL095W, strain BCK1, hits give low values 1.02 | S. cerevisiae deletion strains, locus YJL134W, strain LCB3, hits give low values 1.01 | S. cerevisiae deletion strains, locus YJL168C, strain set2, hits give low values 1.03 | S. cerevisiae deletion strains, locus YJL187C, strain SWE1 (second series), hits give low values 1 | S. cerevisiae deletion strains, locus YJR043C, strain POL32, hits give low values 1.01 | [4] 1.01 | S. cerevisiae deletion strains, locus YKL009W, strain mrt4, hits give low values 1.05 | S. cerevisiae deletion strains, locus YKL068W, hits give low values 0.999 | S. cerevisiae deletion strains, locus YKL085W, strain MDH1 (second series), hits give low values 1.01 | S. cerevisiae deletion strains, locus YKL085W, strain MDH1, hits give low values 1.01 | S. cerevisiae deletion strains, locus YKL190W, strain CNB1, hits give low values 0.992 | S. cerevisiae deletion strains, locus YKR001C, strain vps1, hits give low values 1.04 | S. cerevisiae deletion strains, locus YLR039C, strain RIC1, hits give low values 1 | S. cerevisiae deletion strains, locus YLR058C, strain SHM2, hits give low values 1.01 | S. cerevisiae deletion strains, locus YLR102C, strain apc9, hits give low values 1.03 | S. cerevisiae deletion strains, locus YLR262C, strain YPT6, hits give low values 1.02 | S. cerevisiae deletion strains, locus YLR268W, strain sec22, hits give low values 1.02 | S. cerevisiae deletion strains, locus YLR330W, strain CHS5, hits give low values 1.01 | S. cerevisiae deletion strains, locus YLR342W, strain FKS1 (second series), hits give low values 1 | S. cerevisiae deletion strains, locus YLR371W, strain rom2, hits give low values 1.02 | S. cerevisiae deletion strains, locus YLR418C, strain cdc73, hits give low values 1.05 | S. cerevisiae deletion strains, locus YML016C, strain PPZ1, hits give low values 1 | S. cerevisiae deletion strains, locus YML032C, strain rad52, hits give low values 1.03 | S. cerevisiae deletion strains, locus YML124C, strain tub3, hits give low values 1.01 | S. cerevisiae deletion strains, locus YMR078C, strain ctf18, hits give low values 1.02 | S. cerevisiae deletion strains, locus YMR223W, strain ubp8, hits give low values 1.02 | S. cerevisiae deletion strains, locus YMR263W, strain SAP30, hits give low values 0.997 | [5] 1.01 | S. cerevisiae deletion strains, locus YNL067W, strain RPL9B, hits give low values 1 | [6] 1.01 | [7] 1 | S. cerevisiae deletion strains, locus YNL233W, strain BNI4, hits give low values 1.01 | S. cerevisiae deletion strains, locus YNL250W, strain rad50, hits give low values 1.02 | S. cerevisiae deletion strains, locus YNL271C, strain bni1, hits give low values 1.03 | S. cerevisiae deletion strains, locus YNL298W, strain CLA4, hits give low values 1.03 | S. cerevisiae deletion strains, locus YNL307C, strain MCK1, hits give low values 1.03 | [8] 1 | S. cerevisiae deletion strains, locus YNR052C, strain pop2, hits give low values 1.03 | S. cerevisiae deletion strains, locus YOL006C, strain TOP1, hits give low values 1.05 | S. cerevisiae deletion strains, locus YOL012C, strain htz1 1.33 | S. cerevisiae deletion strains, locus YOL147C, strain pex11, hits give low values 1.02 | S. cerevisiae deletion strains, locus YOR061W, strain CKA2, hits give low values 0.999 | S. cerevisiae deletion strains, locus YOR069W, strain VPS5, hits give low values 0.999 | S. cerevisiae deletion strains, locus YOR136W, strain idh2, hits give low values 1.02 | S. cerevisiae deletion strains, locus YOR144C, strain elg1, hits give low values 1.02 | S. cerevisiae deletion strains, locus YOR184W, strain ser1, hits give low values 1.04 | S. cerevisiae deletion strains, locus YOR316C, strain cot1, hits give low values 1.03 | [9] 1.02 | [10] 1.01 | S. cerevisiae deletion strains, locus YPR119W, strain clb2, hits give low values 1.02 | S. cerevisiae deletion strains, locus YPR141C, strain kar3, hits give low values 1.03 | S. cerevisiae deletion strains, locus YPR163C, strain tif3, hits give low values 1.03 | S. cerevisiae deletion strains, locus YPR167C, strain met16, hits give low values 1.02 | S. cerevisiae deletion strains, strain wtn01, hits give low values 1.01 | S. cerevisiae strains, strain wild type, hits give low values 1
